About 83,000 compounds went through this panel and 20% of them were active in at least one assay; those are over-represented in the sample as a whole.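 Negative percent growth values reflect cell death: -40 means 40% of the cells present at the start died, and -100 means all died.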 Values without a mark were called inactive. Calls of active or inactive are those of the source. How the source made its calls: active means growth percent below 10; inactive means the rest.
test system: HL-60(TB) leukemia; experiment: NCI-60 one-dose screen, 48 h (100 = growth as untreated, 0 = no growth, -100 = all killed); conditions: 10 µM unless noted

Row | SMILES | growth
1 | C/C=C/C1=CN2C(=O)c3cc(OC4OC(C)C(NC)C(C)(O)C4O)c(C)c(O)c3N=C[C@@H]2C1 (stereo not given in full) | -4.33% (active)
2 | CC[C@H](C)[C@H](NC(=O)[C@@H](N)CCC(N)=O)C(=O)N[C@@H](Cc1ccc(O)cc1)C(=O)N[C@@H](CCCCN)C(=O)N[C@@H](CCCCN)C(=O)N[C@@H](Cc1ccc(O)cc1)C(=O)N[C@@H](CCCNC(=N)N)C(=O)N[C@H](C(=O)N[C@@H](Cc1c[nH]c2ccccc12)C(=O)N[C@@H](Cc1ccc(O)cc1)C(=O)N[C@@H](CCCNC(=N)N)C(=O)N[C@@H](CCCCN)C(=O)N[C@@H](C)C(=O)N[C@@H](Cc1c[nH]c2ccccc12)C(=O)N[C@@H](CCCCN)C(=O)N[C@H](C(=O)N[C@@H](CC(C)C)C(=O)NCC(=O)N[C@@H](CCCCN)C(=O)N[C@H](C(N)=O)C(C)C)C(C)C)[C@@H](C)O | 13.9%
3 | OC(CCCCCCCCC(O)CN1CCc2ccccc2C1)CN1CCc2ccccc2C1 (stereo not given) | 95.1%
4 | CC(C)OP(=O)(CCC(=O)c1c[nH]c2ccccc12)OC(C)C | 92.2%
5 | CSC1SCC2C(=O)N(C)C(C(C)C)C(=O)OCC(NC(=O)c3cnc4ccccc4n3)C(=O)NC(C)C(=O)N(C)C1C(=O)N(C)C(C(C)C)C(=O)OCC(NC(=O)c1cnc3ccccc3n1)C(=O)NC(C)C(=O)N2C (stereo not given) | -51.1% (active)
6 | COc1cccc(C2C3=C(COC3=O)N(CCO)c3cc4c(cc32)OCO4)c1 (stereo not given) | -2.69% (active)
7 | Clc1ccc(-c2nnc(Cn3ccnc3)o2)cc1 | 93.8%
8 | COc1ccc(Cn2cc3c(c2-c2cc(OC)c(OC)c(OC)c2)CCc2cnoc2-3)cc1N | 5.54% (active)
9 | COc1cc(NC(C)CCCN)c2ncccc2c1Oc1ccc(Cl)cc1 (stereo not given) | 94.8%
10 | c1ccc(C(=NNc2nc3ccccc3o2)c2ccccn2)nc1 | -11.8% (active)
11 | O=C(CN1CCOCC1)Nc1ccc2ncnc(Nc3ccc(Oc4cccc(F)c4)c(Cl)c3)c2c1 | 84.5%
12 | O=S(=O)(NCCNc1nccc(-c2c(-c3cccc(F)c3)nc3occn23)n1)c1ccc(C(F)(F)F)cc1 | 106%
13 | Cc1c2c[n+](C(C)C)ccc2c(C)c2c1[nH]c1ccccc12 | 14.4%
14 | COc1cc(C2c3cc4c(cc3C3OC(=O)C2C3CO)OCO4)cc(OC)c1OC (stereo not given) | -17.2% (active)
15 | ClC1=C(Br)C(Br)(Br)C(=C(Br)Br)C1(Br)Br | 29.8%
16 | O=C(OC1CCCC1)c1ccccc1Cl | 99.2%
17 | COC(=O)c1cc(-c2ccc(Cl)c(Cl)c2)[nH]c(=O)c1C#N | 101%
18 | CC[C@H](C)[C@@H]1NC(=O)[C@H](Cc2ccc(O)cc2)N(C)C(=O)[C@H](Cc2ccccc2)NC(=O)CN(C)C(=O)[C@@H]2CCCN2C(=O)[C@@H](Cc2ccccc2)N(C)C(=O)[C@H](CC(C)C)NC1=O | -24% (active)
19 | CCc1ccc(CCC(=O)Nc2ncc(Cc3ccc(Cl)cc3)s2)o1 | -39.6% (active)
20 | Nc1cccc(C(=O)Nc2ccc3c(O)c(N=Nc4ccc(N=Nc5ccc(S(=O)(=O)O)cc5)cc4)c(S(=O)(=O)O)cc3c2)c1 | 88.7%
21 | C#Cc1cccc(Nc2nc3ccc([N+](=O)[O-])cc3nc2Nc2cccc(C#C)c2)c1 | -33.9% (active)
22 | O=C(NCCNc1nccc(-c2c(-c3cccc(O)c3)nc3sccn23)n1)c1ccc(N2CCOCC2)c(C(F)(F)F)c1 | 113%
23 | O=C(c1ccccc1)C(Sc1ccccc1)c1ccccc1 (stereo not given) | 84.1%
24 | CCCCCCCCSC1=CC(=O)C(OC)=C(OC)C1=O | -10.5% (active)
25 | C#CC#CC#CC#CC#CC#CC#CC#CC[C@@H]1OC[C@H](COC(=O)O[C@@H](C(=O)O[C@H]2C[C@@]3(O)[C@@H](OC(=O)c4ccccc4)[C@@H]4[C@]5(OC(C)=O)CO[C@@H]5C[C@H](O)[C@@]4(C)C(=O)[C@H](OC(C)=O)C(=C2C)C3(C)C)[C@@H](NC(=O)c2ccccc2)c2ccccc2)O1 | 6.04% (active)

— PubChem BioAssay (NCI)
